In PubChem BioAssay AID1835 (Johns Hopkins Ion Channel Center, 2009):
Screen size: about 2,400 compounds; about 750 (31%) were called active. Some of the results follow. A number with no mark means an inactive call.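 Rule for the calls: active = median signal gain over dofetilide-blocked control wells reaching their mean plus 3 SD, so readout 1 at least 0; inactive = the rest.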

The compounds below were run against Voltage-gated inwardly rectifying potassium channel KCNH2 (Homo sapiens) (UniProt Q12809) (assay: modulators restoring hERG flux under dofetilide – cell-based, thallium flux, duplicate retest, dofetilide IC70, confirmation (AID 1835)). Settings: hERG cell line, FluxOR thallium flux, dofetilide-blocked; at 10 µM; stronger effect = higher value.
Chain of Voltage-gated inwardly rectifying potassium channel KCNH2 (Homo sapiens) (Q12809 whole entry, looked up): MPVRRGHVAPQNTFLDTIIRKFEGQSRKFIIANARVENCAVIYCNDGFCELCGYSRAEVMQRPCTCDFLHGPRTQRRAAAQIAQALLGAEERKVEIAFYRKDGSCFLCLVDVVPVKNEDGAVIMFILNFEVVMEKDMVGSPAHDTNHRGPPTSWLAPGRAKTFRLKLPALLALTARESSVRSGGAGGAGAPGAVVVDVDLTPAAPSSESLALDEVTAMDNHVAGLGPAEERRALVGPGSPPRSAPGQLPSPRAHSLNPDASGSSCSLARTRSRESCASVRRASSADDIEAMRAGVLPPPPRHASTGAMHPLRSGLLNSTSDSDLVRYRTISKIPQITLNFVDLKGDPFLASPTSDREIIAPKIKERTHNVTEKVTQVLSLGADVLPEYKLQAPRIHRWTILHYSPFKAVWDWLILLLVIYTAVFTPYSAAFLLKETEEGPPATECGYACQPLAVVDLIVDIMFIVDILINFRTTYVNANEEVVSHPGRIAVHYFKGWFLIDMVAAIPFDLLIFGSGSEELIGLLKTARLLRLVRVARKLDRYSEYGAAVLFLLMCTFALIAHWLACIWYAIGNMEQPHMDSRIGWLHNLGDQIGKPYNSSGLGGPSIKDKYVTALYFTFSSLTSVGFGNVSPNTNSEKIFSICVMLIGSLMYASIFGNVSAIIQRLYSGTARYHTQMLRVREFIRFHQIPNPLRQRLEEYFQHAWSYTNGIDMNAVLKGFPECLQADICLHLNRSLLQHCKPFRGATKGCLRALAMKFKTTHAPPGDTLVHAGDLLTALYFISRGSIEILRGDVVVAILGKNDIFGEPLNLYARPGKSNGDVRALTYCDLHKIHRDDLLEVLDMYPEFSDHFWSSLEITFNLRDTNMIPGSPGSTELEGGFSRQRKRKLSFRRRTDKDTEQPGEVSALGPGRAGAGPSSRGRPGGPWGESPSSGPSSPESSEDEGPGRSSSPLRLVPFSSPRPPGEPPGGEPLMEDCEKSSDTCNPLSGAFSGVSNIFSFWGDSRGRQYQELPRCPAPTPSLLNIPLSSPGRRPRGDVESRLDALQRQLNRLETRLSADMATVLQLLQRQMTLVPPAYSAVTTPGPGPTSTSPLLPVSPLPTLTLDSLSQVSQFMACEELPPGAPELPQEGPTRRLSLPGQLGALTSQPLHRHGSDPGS

SMILES	activity increase over dofetilide control, less the hit threshold
O=C(CSc1nc2ccc(NC(=O)c3ccccc3C(=O)O)cc2s1)Nc1c(Cl)cccc1Cl	0%
Cc1ccc(CN2CCN(CC(=O)NC(C)c3ccc4c(c3)OCCO4)C2=O)cc1 (centres undefined)	-9%
COc1ccc(-c2cc(C(F)(F)F)nc(SCC(=O)NCc3cccs3)n2)cc1	-18%
COc1cccc(C(=O)Nc2cccc(-c3ccc(N4CCOCC4)nn3)c2)c1	-14%
Cn1c2ccccc2c(=O)c2c(=O)n(Cc3ccco3)c(-c3ccc(Cl)cc3Cl)nc21	-10%
C/C(=N\NC(=O)c1ccc(Cl)cc1)c1ccc(Br)s1	-11%
CCOc1ccc(NC(=S)NS(=O)(=O)c2cc(Br)ccc2OCC)cc1	37% (active)
CCOC(=O)NC(=S)Nc1ccc(C(C)(C)C)cc1Br	23% (active)
O=C(c1ccc2c(c1)N(Cc1ccccc1F)C(=O)c1ccccc1S2(=O)=O)N1CCCC1	-10%
CCC(C)N(C(=O)CSc1nnc(NC(C)C)s1)C1CCS(=O)(=O)C1 (centres undefined)	-11%
CCCCNC(=O)N1CCCC(C(=O)c2cc(C)c(OC)c(C)c2)C1 (centres undefined)	-22%
COC(=O)c1ccc(Cn2cnc3c(cnn3-c3ccc(Cl)cc3)c2=O)o1	-2%
COc1ccc(CCNC(=O)C(=O)Nc2ccc3c(c2)OCO3)cc1OC	-22%
O=c1[nH]n2c(=O)c3c([nH]c2c1N=Nc1ccccc1)CCC3	-14%
O=C(NC(=S)Nc1ccccc1Br)c1ccco1	-1%
Cc1cc(C)c(C(=O)c2ccc(C(=O)N3CCCCC3)cc2)c(C)c1	23% (active)
O=c1c(-c2ccc(Cl)cc2)[n+]([O-])c2ccccc2n1O	64% (active)
O=C(CCCOc1ccc(Cl)cc1Cl)Nc1ccccc1C(=O)O	3% (active)
CCC(=O)N1CCCc2ccccc21	-8%
COC(=O)C1CN(C(=O)COc2ccc(C)c(C)c2)c2ccccc2O1 (centres undefined)	-11%
COCCNC(=O)C(c1ccc(C)o1)N(Cc1ccc(OC)cc1)C(=O)Cn1nnc2ccccc21 (centres undefined)	4% (active)
O=C(Nc1cccn(Cc2c(Cl)cccc2Cl)c1=O)c1ccccc1Cl	-21%
Cc1nnc(SCC2=C(C(=O)O)N3C(=O)C(NC(=O)Cn4nc(C(F)F)cc4C)C3SC2)s1 (centres undefined)	-5%

SMILES	activity increase over dofetilide control, less the hit threshold
O=C(NCc1ccccc1)C(=O)Nc1nc(C23CC4CC(CC(C4)C2)C3)cs1	18% (active)
COc1ccc(CCNC(=O)Cn2c(=O)n(-c3ccc(F)cc3)c(=O)c3sccc32)cc1OC	-10%
Cc1cccc(/C=N/NC(=O)c2cc(Br)ccc2O)n1	0%
Cc1ccc(-c2noc(CCC(=O)NC3CCCC3)n2)cc1	-7%
O=C1N(CN2CCN(Cc3ccccc3)CC2)c2ccccc2C12OCCCO2	-4%
Cc1csc2c(N3CCCCC3)ncnc12	-8%
O=C(NC(=S)N(CC1CCC1)CC1CCCO1)c1cccc([N+](=O)[O-])c1 (centres undefined)	14% (active)
CCc1ccc(/C=C/C(=O)C2C(=O)c3ccccc3C2=O)cc1	49% (active)
Cc1cc(=O)[nH]c(N/N=C2/CCCC/C2=C\c2ccccc2)n1	-9%
CCSc1nc2c(c(=O)[nH]1)C(c1ccc(C)cc1)C1=C(CCCC1=O)N2 (centres undefined)	-7%
COc1ccc(/C=C2\SC(=N)N(c3nccs3)C2=O)cc1OC	30% (active)
COc1ccccc1C(=O)Nc1ccc(C(=O)N2CCCC2)cc1	0%
CCOC(=O)C(=CNc1cccc(C)n1)C(=O)OCC	5% (active)
C/C(=C\C(=O)c1ccncc1)Nc1ccccc1O	-7%
CCCCSc1nnc(CCC)n1N	-21%
CCC1(C(=O)O)NC(c2cc(OC)ccc2O)C2C(=O)N(Cc3ccccc3)C(=O)C21 (centres undefined)	-18%
CC1CC(C)CN(CCCNC(=O)Cc2c(C(=O)O)[nH]c3ccccc23)C1 (centres undefined)	-14%
C=CCNC(=O)COc1ccc(Oc2ccccc2)cc1	-6%
CC1(C)CC2(CCO1)C(Nc1ccccc1)=NC(=S)N2CC(N)=O (centres undefined)	-15%
CCSc1nc(=S)cc(C)[nH]1	49% (active)
Fc1ccccc1N1CCN(c2cnc3ccccc3n2)CC1	-9%
Cc1cc(C)n2nc(SCC(=O)NC3CCCCC3C)nc2n1 (centres undefined)	-19%
O=C(Nc1nc(=O)c2ccccc2s1)c1ccc(Cl)cc1	46% (active)

SMILES	activity increase over dofetilide control, less the hit threshold
COc1ccc(N(CC(=O)N2CCN(Cc3ccccc3)CC2)S(C)(=O)=O)cc1	-16%
CCOC(=O)c1sc2nc(N3CCOCC3)c3c(c2c1N)CCN(Cc1ccccc1)C3	-5%
Cc1cccc(NC(=S)NC(=O)c2cc(-c3ccccc3)nc3ccccc23)c1	8% (active)
CSc1nc2c(c(=O)[nH]1)C(c1ccc(Br)cc1)CC(=O)N2 (centres undefined)	25% (active)
COc1cc(-c2nnc(SCC(=O)O)n2-c2ccccc2)cc(OC)c1OC	-9%
c1ccc(CCCNc2ncnc3nc[nH]c23)cc1	11% (active)
S=c1nc(C2CCCCC2)n(-c2ccccc2)[nH]1	24% (active)
CCOC(=O)CSc1nnc(NC(=O)c2ccc3c(c2)OCO3)s1	-22%
Cc1ccc(S(=O)(=O)NC(=S)NC2CCCCC2)cc1	3% (active)
CCCn1c(SCC(N)=O)nc2c(c1=O)C1(CCCC1)Cc1ccccc1-2	2% (active)
Cc1csc2ncc(C(=O)N3c4ccccc4CC3C)c(=O)n12 (centres undefined)	-2%
Cc1[nH]n2c(=O)cc(C(C)C)nc2c1-c1ccccc1	-6%
CCc1ccc(C(=O)NNC(=O)c2ccc(=O)n(C)n2)cc1	-5%
COc1ccccc1C1C(C(=O)c2ccc(C)o2)=C(O)C(=O)N1c1cc(C)on1 (centres undefined)	-1%
CC(NS(=O)(=O)c1ccccc1)C(N)=O (centres undefined)	-10%
CC(C)(C)NC(=O)C(=O)NNC(=O)c1cccc(Br)c1	35% (active)
COc1ccc(C(=O)CC(=O)C(=O)Nc2ccc(C)c(Cl)c2)cc1	0%
CCc1ccc(/C=C/C(=O)c2cc(Br)ccc(=O)c2O)cc1	13% (active)
CC(C)(C)SCCNC(=O)CN1C(=O)c2ccccc2S1(=O)=O	-4%
O=c1c(Cc2ccccc2)c(O)nc2n1CCCS2	-3%
Cc1cccc(N2CCN(C(=O)C3CCN(S(=O)(=O)c4cccnc4)CC3)CC2)c1C	-8%
COc1ccccc1NC1=C(NC(C)=O)C(=O)c2ccccc2C1=O	-7%
O=C(O)CN1C(=O)c2ccc(Oc3ccc4c(c3)C(=O)N(CC(=O)O)C4=O)cc2C1=O	-10%
